± gives the standard deviation of the averaged measurements. Of roughly 6,200 targets only a part is listed; those with the largest changes were picked by preference.
Compound: Nc1ncnc2c1ncn2[C@@H]1O[C@H](COP(=O)(O)OP(=O)(O)NP(=O)(O)O)[C@@H](O)[C@H]1O [adenylyl imidodiphosphate]
Experiment: NP40-soluble protein abundance relative to vehicle (solubility fold change) (ratio); higher = more soluble protein in presence of AMP-PNP
Procedure, shortened: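 Across three independent experiments, values are fold changes against the detergent-processed vehicle for each replicate, based on vsn-normalised intensities. The samples were Jurkat crude lysate treated with eight concentrations (0.1 to 10 mM) for 10 min at room temperature and then 3 min at 37 °C. Lysate was solubilised with 0.8% NP40 and benzonase, ultracentrifuged, and the supernatant analysed by TMT-labelled LC-MS/MS.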

Chain of UniProt O95251 (O95251 whole entry): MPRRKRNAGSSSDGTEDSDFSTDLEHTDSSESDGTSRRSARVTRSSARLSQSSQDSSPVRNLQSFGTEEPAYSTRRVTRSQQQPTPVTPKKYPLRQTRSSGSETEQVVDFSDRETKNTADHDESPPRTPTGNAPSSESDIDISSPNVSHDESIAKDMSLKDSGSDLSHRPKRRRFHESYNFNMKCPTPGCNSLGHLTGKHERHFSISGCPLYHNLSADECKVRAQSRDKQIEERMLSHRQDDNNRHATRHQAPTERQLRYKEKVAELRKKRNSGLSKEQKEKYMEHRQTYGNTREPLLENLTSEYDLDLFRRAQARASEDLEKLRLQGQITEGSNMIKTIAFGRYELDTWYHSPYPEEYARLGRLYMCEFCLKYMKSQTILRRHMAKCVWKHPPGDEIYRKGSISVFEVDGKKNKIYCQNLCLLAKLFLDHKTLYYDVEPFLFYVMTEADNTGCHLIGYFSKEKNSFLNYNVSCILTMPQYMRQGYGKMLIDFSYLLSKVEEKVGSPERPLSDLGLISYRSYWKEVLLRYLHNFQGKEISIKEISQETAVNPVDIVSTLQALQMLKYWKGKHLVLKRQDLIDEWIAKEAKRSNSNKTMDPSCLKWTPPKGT
Chain of UniProt P18859 (P18859 whole entry, one chain of several): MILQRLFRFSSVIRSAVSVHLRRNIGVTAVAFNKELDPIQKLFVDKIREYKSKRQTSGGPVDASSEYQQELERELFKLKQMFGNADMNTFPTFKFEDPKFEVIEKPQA
Chain of UniProt P13807 (P13807 whole entry): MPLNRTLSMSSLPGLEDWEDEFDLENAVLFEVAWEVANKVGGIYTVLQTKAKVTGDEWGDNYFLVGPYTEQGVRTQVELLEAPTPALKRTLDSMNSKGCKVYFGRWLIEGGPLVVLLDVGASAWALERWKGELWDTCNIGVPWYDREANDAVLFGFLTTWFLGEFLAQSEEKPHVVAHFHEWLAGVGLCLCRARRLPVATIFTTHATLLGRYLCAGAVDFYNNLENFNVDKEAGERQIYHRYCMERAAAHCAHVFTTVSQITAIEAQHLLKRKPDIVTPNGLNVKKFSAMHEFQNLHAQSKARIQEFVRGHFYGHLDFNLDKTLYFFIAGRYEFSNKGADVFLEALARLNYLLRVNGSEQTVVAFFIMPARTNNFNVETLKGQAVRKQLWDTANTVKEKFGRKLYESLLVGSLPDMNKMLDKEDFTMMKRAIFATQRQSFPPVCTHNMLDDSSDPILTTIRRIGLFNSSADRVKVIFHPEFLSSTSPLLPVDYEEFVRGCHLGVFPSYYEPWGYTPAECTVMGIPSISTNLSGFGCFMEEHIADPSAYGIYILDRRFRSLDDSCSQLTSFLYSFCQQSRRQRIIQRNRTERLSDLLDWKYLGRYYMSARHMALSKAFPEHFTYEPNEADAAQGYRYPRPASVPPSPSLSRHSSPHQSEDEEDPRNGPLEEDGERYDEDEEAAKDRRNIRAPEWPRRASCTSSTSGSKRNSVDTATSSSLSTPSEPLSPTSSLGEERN
Chain of UniProt O76071 (O76071 whole entry): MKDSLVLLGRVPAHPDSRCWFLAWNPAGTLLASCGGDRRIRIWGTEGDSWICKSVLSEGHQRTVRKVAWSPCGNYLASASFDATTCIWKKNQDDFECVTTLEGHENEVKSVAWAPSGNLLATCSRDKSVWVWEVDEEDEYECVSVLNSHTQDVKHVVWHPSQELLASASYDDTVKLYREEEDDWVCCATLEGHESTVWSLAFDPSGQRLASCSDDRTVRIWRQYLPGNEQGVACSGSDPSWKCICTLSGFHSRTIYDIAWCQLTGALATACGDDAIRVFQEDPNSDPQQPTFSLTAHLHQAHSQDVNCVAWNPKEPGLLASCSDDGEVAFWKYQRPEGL
Chain of UniProt P16401 (P16401 whole entry): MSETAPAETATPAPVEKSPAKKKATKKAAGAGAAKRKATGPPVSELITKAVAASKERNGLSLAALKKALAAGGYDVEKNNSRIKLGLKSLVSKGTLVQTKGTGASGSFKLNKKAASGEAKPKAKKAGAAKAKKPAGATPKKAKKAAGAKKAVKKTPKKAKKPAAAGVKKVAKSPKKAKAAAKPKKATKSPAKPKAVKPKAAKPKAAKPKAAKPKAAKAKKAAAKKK
Chain of UniProt Q01826 (Q01826 whole entry): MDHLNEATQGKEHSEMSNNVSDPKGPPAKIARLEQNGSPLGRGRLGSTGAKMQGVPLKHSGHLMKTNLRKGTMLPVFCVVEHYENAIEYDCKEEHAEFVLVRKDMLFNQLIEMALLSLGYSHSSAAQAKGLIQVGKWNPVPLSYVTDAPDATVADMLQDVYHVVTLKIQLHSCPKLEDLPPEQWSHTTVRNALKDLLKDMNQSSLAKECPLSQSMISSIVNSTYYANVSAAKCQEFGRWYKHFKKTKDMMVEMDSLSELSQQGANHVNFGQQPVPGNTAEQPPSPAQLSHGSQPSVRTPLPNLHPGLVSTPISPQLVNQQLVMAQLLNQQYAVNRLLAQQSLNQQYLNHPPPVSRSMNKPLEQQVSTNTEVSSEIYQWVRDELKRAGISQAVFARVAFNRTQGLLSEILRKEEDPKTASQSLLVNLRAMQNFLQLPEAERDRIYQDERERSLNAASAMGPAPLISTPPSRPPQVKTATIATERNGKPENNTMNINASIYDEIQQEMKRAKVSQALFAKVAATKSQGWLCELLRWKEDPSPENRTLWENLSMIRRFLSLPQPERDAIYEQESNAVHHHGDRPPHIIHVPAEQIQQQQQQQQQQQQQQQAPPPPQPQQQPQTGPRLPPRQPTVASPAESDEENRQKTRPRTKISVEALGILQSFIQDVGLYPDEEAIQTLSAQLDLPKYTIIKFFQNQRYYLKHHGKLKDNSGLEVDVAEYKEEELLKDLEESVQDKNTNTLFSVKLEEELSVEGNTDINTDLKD
Chain of UniProt P07108 (P07108 whole entry): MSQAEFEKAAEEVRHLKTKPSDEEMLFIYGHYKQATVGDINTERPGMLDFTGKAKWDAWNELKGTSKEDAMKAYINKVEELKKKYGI
Chain of UniProt O75616 (O75616 whole entry): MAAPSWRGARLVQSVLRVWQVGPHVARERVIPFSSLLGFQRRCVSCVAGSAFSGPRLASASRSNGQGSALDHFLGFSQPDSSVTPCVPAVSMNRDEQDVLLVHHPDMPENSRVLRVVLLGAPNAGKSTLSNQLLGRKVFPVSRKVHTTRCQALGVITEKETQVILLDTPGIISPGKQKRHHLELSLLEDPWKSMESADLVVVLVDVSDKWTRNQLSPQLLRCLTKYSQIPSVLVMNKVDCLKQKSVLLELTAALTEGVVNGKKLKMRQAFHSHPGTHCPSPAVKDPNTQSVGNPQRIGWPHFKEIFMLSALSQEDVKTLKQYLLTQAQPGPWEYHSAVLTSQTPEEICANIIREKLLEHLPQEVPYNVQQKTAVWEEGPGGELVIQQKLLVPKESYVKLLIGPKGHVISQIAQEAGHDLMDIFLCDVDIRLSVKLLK
Chain of UniProt O75717 (O75717 whole entry): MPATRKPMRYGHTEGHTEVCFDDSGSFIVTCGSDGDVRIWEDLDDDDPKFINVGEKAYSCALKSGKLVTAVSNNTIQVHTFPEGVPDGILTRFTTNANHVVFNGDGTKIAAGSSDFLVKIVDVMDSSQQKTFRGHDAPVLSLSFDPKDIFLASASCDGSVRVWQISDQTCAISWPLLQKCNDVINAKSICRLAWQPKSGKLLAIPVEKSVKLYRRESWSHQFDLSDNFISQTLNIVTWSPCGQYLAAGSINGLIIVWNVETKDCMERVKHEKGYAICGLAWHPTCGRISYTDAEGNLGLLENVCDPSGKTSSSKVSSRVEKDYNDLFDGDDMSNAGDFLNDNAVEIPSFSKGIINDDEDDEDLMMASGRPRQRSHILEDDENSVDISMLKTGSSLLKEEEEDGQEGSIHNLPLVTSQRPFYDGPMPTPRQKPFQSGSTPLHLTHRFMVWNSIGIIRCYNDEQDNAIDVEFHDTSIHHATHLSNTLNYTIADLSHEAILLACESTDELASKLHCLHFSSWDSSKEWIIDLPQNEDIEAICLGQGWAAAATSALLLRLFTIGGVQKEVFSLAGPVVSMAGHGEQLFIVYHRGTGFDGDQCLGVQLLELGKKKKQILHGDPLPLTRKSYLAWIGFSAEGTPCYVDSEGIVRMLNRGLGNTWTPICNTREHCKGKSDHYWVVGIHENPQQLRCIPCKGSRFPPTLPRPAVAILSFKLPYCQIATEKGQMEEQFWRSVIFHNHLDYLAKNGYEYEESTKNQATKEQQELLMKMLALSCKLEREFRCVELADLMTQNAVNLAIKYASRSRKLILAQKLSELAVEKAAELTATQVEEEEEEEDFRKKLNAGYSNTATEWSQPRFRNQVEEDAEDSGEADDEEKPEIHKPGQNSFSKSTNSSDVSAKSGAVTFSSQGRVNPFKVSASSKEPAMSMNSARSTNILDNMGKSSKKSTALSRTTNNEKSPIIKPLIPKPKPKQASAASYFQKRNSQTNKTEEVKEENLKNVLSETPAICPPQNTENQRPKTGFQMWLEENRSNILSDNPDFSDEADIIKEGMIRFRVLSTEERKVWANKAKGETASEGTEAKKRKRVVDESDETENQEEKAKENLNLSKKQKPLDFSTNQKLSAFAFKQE
Chain of UniProt P21912 (P21912 whole entry): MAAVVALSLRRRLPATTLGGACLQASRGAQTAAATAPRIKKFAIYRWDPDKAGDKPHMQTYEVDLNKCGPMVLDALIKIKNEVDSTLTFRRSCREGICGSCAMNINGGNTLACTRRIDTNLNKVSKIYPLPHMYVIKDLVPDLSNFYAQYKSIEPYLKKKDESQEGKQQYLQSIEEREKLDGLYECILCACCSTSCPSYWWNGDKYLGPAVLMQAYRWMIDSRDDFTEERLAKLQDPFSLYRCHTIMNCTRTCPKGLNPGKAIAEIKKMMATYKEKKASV

Target	NP40-soluble protein abundance (concentration: 1mM)	NP40-soluble protein abundance (concentration: 2mM)	NP40-soluble protein abundance (concentration: 4mM)	NP40-soluble protein abundance (concentration: 6mM)	NP40-soluble protein abundance (concentration: 8mM)	NP40-soluble protein abundance (concentration: 10mM)
UniProt P05771|P05771-2	1.05 ± 0.019	1.03 ± 0.016	1.04 ± 0.029	1.04 ± 0.012	1.05 ± 0.017	1.04 ± 0.03
CIAO1 (UniProt O76071)	1.02 ± 0.021	0.986 ± 0.024	1.01 ± 0.053	1.01 ± 0.044	1 ± 0.021	0.978 ± 0.028
SDHB (UniProt P21912)	0.976 ± 0.045	1 ± 0.056	0.987 ± 0.063	1.03 ± 0.079	1.02 ± 0.075	1.04 ± 0.052
SUB1 (UniProt P53999)	0.923 ± 0.049	1 ± 0.19	0.916 ± 0.088	1 ± 0.089	0.997 ± 0.043	1.02 ± 0.11
CAPZA2 (UniProt P47755)	1.01 ± 0.013	0.966 ± 0.02	0.9851 ± 0.0046	0.9821 ± 0.0042	1.004 ± 0.0091	0.986 ± 0.017
HIST1H1B (UniProt P16401)	1.052 ± 0.0074	1.18 ± 0.18	1.15 ± 0.11	1.27 ± 0.22	1.32 ± 0.21	1.59 ± 0.19
UniProt Q01826|Q01826-2	1.03 ± 0.033	1.07 ± 0.05	1.03 ± 0.051	0.985 ± 0.037	0.985 ± 0.026	1.01 ± 0.05
WDHD1 (UniProt O75717)	1.01 ± 0.021	0.996 ± 0.012	0.99 ± 0.015	0.963 ± 0.036	0.953 ± 0.016	0.937 ± 0.014
THOP1 (UniProt P52888)	0.938 ± 0.036	0.884 ± 0.095	0.924 ± 0.021	0.944 ± 0.034	0.942 ± 0.041	0.921 ± 0.028
UniProt O95251|O95251-4	1.11 ± 0.031	1.17 ± 0.06	1.18 ± 0.063	1.2 ± 0.073	1.25 ± 0.077	1.36 ± 0.088
ERAL1 (UniProt O75616)	0.7647 ± 0.0038	0.6675 ± 0.0031	0.716 ± 0.036	0.681 ± 0.011	0.674 ± 0.062	0.636 ± 0.04
UniProt P18859|P18859-2|A8MUH2	0.948 ± 0.053	0.899 ± 0.032	0.867 ± 0.062	0.834 ± 0.05	0.825 ± 0.063	0.857 ± 0.026
UniProt O95453|O95453-2|O95453-3	1.02 ± 0.018	0.975 ± 0.042	0.9979 ± 0.0039	0.991 ± 0.026	0.997 ± 0.016	0.968 ± 0.013
UniProt P13807|P13807-2	0.947 ± 0.11	0.922 ± 0.065	0.895 ± 0.096	0.867 ± 0.14	0.876 ± 0.098	0.863 ± 0.16
DBI (UniProt P07108)	1.04 ± 0.064	1.06 ± 0.055	0.987 ± 0.015	0.96 ± 0.041	0.928 ± 0.025	0.997 ± 0.1

Source: the supplement of paper PMC6411743
